# The whole screen tested about 310,000 compounds, of which about 14,000 (4.5%) showed an effect of 50% or more. The effect is printed as a negative number. What follows is part of a selection rich in strong results, with near analogues and random picks from the rest.
# Target: human ether-à-go-go-related gene (hERG) potassium channel (human, UniProt Q12809)
# Assay: primary screen, population patch clamp on CHO cells stably expressing hERG; higher = less effect of the substance
# 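Note: peak tail current of the secondary pulse compared with the same well before compound.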
# Chain of human ether-à-go-go-related gene (hERG) potassium channel (Q12809 whole entry, looked up): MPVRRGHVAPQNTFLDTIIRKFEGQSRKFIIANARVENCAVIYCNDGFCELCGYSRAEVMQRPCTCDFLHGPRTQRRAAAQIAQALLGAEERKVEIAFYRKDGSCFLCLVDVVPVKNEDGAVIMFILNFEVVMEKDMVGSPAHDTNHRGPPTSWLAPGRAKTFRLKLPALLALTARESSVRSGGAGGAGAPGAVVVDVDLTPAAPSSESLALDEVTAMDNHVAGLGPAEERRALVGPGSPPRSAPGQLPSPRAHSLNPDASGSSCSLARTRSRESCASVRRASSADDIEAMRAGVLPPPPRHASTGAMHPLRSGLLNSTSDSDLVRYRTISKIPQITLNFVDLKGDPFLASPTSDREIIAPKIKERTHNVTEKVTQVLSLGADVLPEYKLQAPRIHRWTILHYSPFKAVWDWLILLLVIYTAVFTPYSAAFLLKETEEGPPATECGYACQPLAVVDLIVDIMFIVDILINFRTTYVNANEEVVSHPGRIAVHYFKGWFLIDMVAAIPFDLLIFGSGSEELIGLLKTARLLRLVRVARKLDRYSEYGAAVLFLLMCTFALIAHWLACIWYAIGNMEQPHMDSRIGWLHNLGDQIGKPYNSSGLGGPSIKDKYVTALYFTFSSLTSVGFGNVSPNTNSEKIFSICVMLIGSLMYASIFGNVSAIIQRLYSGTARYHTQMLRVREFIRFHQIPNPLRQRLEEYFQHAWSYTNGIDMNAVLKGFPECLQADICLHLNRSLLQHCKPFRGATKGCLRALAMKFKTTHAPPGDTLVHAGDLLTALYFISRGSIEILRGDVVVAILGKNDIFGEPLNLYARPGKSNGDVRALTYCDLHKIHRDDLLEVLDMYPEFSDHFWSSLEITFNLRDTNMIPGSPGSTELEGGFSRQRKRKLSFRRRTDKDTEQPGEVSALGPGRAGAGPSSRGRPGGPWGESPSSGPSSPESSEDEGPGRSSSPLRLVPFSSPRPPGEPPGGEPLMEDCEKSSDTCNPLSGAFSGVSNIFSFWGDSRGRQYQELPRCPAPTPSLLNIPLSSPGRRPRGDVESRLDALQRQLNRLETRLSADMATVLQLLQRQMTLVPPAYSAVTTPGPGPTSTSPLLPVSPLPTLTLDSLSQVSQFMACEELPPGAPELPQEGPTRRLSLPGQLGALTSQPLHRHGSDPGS
row,Compound,"hERG current change (%, negative = inhibition) at 10uM"
1,CSc1nc(NCC(C)O)c2c3c(sc2n1)CN(C)CC3 (stereo not drawn),-42%
2,COc1cc(CN2CCC(C(=O)N3CCN(c4ccccc4F)CC3)CC2)ccc1O.O=C(O)C(=O)O,-19.9%
3,COc1ccc(-n2c(C)cc(C(=O)Cn3nc(C(=O)O)c4ccccc4c3=O)c2C)cc1,-1.43%
4,COC(=O)c1ccc(CSc2nnc(NC(=O)C3CC(=O)N(Cc4ccc(C)cc4)C3)s2)cc1 (stereo not drawn),8.78%
5,O=C(/C=C\c1ccccc1OC(=O)c1ccccc1F)c1cc2ccccc2o1,-3.12%
6,Cc1cc(=O)oc2cc(NC(=O)c3ccccc3Cl)ccc12,28%
7,COCc1ccc(CN2CCCC(C(=O)c3sccc3C)C2)o1 (stereo not drawn),5.56%
8,Fc1ccc(C(c2nnnn2Cc2ccccc2)N2CCSCC2)cc1 (stereo not drawn),-2.85%
9,COc1ccc(NC(=O)Cn2nnc(C(=O)Nc3ccc(F)c(Cl)c3)c2N)cc1,25.9%
10,c1ccc2c(c1)CC1(CCCC1)n1nnnc1-2,-19.4%
11,O=C(Nc1cccc([N+](=O)[O-])c1)C1CC(=O)N(Cc2ccccc2)C1 (stereo not drawn),-53.2%
12,O=[N+]([O-])c1ccc(-c2ccc(/C=N/O)o2)cc1,8.69%
13,Cc1ccc(-n2cc(CNC(C)c3cnn(C)c3C)c(-c3ccc(F)cc3)n2)cc1 (stereo not drawn),-30.7%
14,Clc1ccc(-c2nnc3sc(Cc4cccs4)nn23)cc1,4.77%
15,CC(=C1C(=O)c2ccccc2C1=O)N1CCN(C/C=C/c2ccccc2)CC1,-55.6%
16,Cc1cc(C)[n+](Cc2ccccc2)cc1C(N)=O.[Cl-],16.6%
17,CCOC(=O)CSc1nc2cc(C(=O)N3CCC(C(N)=O)CC3)ccc2c(=O)n1C1CCCCC1,-10.7%
18,Cc1nc(C(=O)NC2CCOCC2)sc1C1(C)CC(c2ccccc2)=NO1 (stereo not drawn),-19.8%
19,CCN1CCN(CCCNC(=O)CCC(=O)N2CCOc3ccc(Cl)cc32)CC1,-5.48%
20,O=C(NCC(c1cccs1)N1CCc2ccccc21)c1ccccc1 (stereo not drawn),15.3%
21,CC(=O)c1cccc(CN2CCC(CO)(CCCc3ccccc3)CC2)c1,-63.9%
22,CCOC(=O)c1ccccc1NC(=O)c1ccccc1NS(C)(=O)=O,-0.0503%

row,Compound,"hERG current change (%, negative = inhibition) at 10uM"
1,Cc1ccc(C(=O)N/C(=C/c2ccco2)C(=O)N2CCOCC2)cc1,-12.7%
2,CCNC(=S)Nc1ccc(Cc2nc3ccccc3[nH]2)cc1,9.19%
3,Cc1cccc(NC(=O)CN2C(=O)CSC2=O)c1,14.5%
4,CS(=O)(=O)c1ccc(NC(=O)c2cccc(-n3cnnn3)c2)cc1,12.1%
5,Cc1ccc(NC2=NC(c3ccc(F)cc3)n3c(nc(C)cc3=O)N2)c(C)c1 (stereo not drawn),21.8%
6,COc1ccc(C(CNC(=O)Cc2ccccc2Cl)N2CCCCC2)cc1 (stereo not drawn),23%
7,COc1ccc(N2CCN(CC(O)COc3cc(C)cc(C)c3)CC2)cc1.Cl (stereo not drawn),-48.8%
8,OCC1(CCCc2ccccc2)CCN(C2CCSCC2)CC1,-80.5%
9,COc1cccc(CN2CCN(C(=O)c3cccs3)CC2)c1OC,-4.33%
10,Cc1ccc(CS(=O)Cc2ccc(C(=O)NC3CCCCCC3)o2)cc1 (stereo not drawn),8.98%
11,Cn1c(=O)c2c(SCC(=O)NCc3ccco3)nc(CC(C)(C)C)nc2n(C)c1=O,-57.4%
12,CC(C)CNC(=S)NC(=O)c1ccc(F)cc1,5.45%
13,OCCCNc1nc(-c2ccc(Cl)cc2)nnc1-c1ccccc1,-40%
14,Cn1ncc([N+](=O)[O-])c1C(=O)N/N=C/c1ccc(F)cc1,-9.05%
15,N#CCC(=O)Nc1nc(-c2ccc3c(c2)OCCO3)cs1,13.1%
16,Cc1ccc(SCC2=NNC(=O)C2)cc1,-3.78%
17,CCOC(=O)c1cnc(-n2nc(C)cc2C)nc1NCc1ccccc1,-34.7%
18,CCn1ccnc1CN(C)Cc1cn(-c2cc(C)ccc2C)nc1-c1ccccc1,-51.7%
19,O=C(c1ccc(N2CCN(C(=O)c3ccc(F)c(F)c3)CC2)cc1)c1cccc(F)c1,-16.7%
20,Cc1cc2cc(CNC(=O)Cc3ccc([N+](=O)[O-])cc3)ccc2[nH]1,-50.7%
21,Cc1[nH]c2ccccc2c1Cc1nnc(SCC(=O)NCc2ccco2)o1,4.19%
22,O=C(COc1ccc2ccc(=O)oc2c1)N1CCN(C(=O)C2COc3ccccc3O2)CC1 (stereo not drawn),-46.2%

row,Compound,"hERG current change (%, negative = inhibition) at 10uM"
1,O=c1ccc(-c2ccc([N+](=O)[O-])cc2)nn1-c1ccccc1,-55%
2,Cc1cc(F)ccc1NC(=S)NC1CCCC1,17.9%
3,Cc1cccc(NC(=O)CC2(CC(=O)O)CCCC2)c1,24.6%
4,CCOC(=O)C1CCN(C(=O)C(C)c2ccc([N+](=O)[O-])cc2)CC1 (stereo not drawn),-21.4%
5,CC1CCC(C(C)C)C(OCC(O)CN2CCCC(C)C2)C1.Cl (stereo not drawn),-31.6%
6,CCOc1ccc(NC(=S)NCc2nc3ccccc3[nH]2)cc1,-74%
7,Cc1ccc(/C=C/C(=O)N2CC(=O)Nc3ccccc32)o1,-24.2%
8,O=C(COc1ccc2ccc(=O)oc2c1)NC1CCN(Cc2ccccc2)CC1,-55.2%
9,C[C@H]1CN=C(Nc2ccccc2)N1CCC1CCCCC1,-46.8%
10,Cc1ccccc1-n1nc(C)c2c1N=C1C(Cl)=CC(Cl)=CN1C2c1ccc(C(=O)O)cc1 (stereo not drawn),11.9%
11,Cc1ccc(C(=O)Nc2ccc(N3CCN(C(=O)c4ccco4)CC3)cc2)cc1,10.4%
12,CCn1c(=Nc2ccc(N3CCOCC3)cc2)ccc2ccccc21,-66.8%
13,CC(C)c1ccc(C(=O)N2CCN(c3cnn(C)c(=O)c3Cl)CC2)cc1,-64.4%
14,Cc1[nH][nH]c(=O)c1C(c1ccc(O)c([N+](=O)[O-])c1)c1c(C)[nH][nH]c1=O,18.8%
15,O=C(O)c1nccnc1C(=O)Nc1ccc(Cl)cn1,17.6%
16,CC(C)C(=O)Nc1ccc([N+](=O)[O-])cc1Br,-5.22%
17,CCN(CC)S(=O)(=O)c1cccc(C(=O)OC2CC(C)OC2=O)c1 (stereo not drawn),12.7%
18,COc1ccc2nc(/C=N/NC(=O)[C@H](CCSC)NC(=O)OC(C)(C)C)ccc2c1,-59.7%
19,CC12CCC(C(=O)Nc3ccccc3Cl)([C@H](Br)C1=O)C2(C)C (stereo partly drawn),15.9%
20,CC(NC(=O)c1ccc2ccccc2n1)c1ccccc1 (stereo not drawn),-6.17%
21,Cc1nc(N2CCN(C)CC2)c2c3c(sc2n1)CCCC3,-11.4%
22,CCCn1c(=O)c(C(=O)c2ccccc2)nc2ccccc21,-27.4%

row,Compound,"hERG current change (%, negative = inhibition) at 10uM"
1,CCN(CC)S(=O)(=O)c1ccc(/C=C/C(=O)Nc2c(C)n(C)n(-c3ccccc3)c2=O)cc1,19.4%
2,CCN1CCN(CCCNC(=O)c2ccccc2NC(=O)C2=C(C)OCCS2)CC1,1.11%
3,O=C(COC(=O)c1ccc(S(=O)(=O)C(F)F)cc1)Nc1ccccc1C(=O)NC1CC1,11.5%
4,CN1/C(=C\C=C(/C#N)C(=O)Nc2ccc(Cl)cc2)C(C)(C)c2ccccc21,13%
5,CCOC(=O)N1CCC(N2CCN(c3ccccc3)CC2)CC1.Cl,-21.4%
6,CCN(CC)CC(O)COc1ccccc1C(=O)CCc1ccccc1 (stereo not drawn),-3.49%
7,CC1CCN(S(=O)(=O)c2ccc3ncn(CC(=O)N(C)Cc4ccccc4)c(=O)c3c2)CC1,-61.7%
8,S=C(CN1CCCC1=S)N1CCOCC1,17.3%
9,Cl.Fc1ccc(OCCCCN2CCOCC2)cc1,-4.81%
10,CCCCNCC1C(Oc2ccc(Cl)cc2)C(=O)N1c1ccccc1C.Cl (stereo not drawn),-65.9%
11,COc1ccc(-c2c/c(=N\c3nc(-c4ccccc4)c(C)s3)c3ccccc3o2)cc1O,4.17%
12,COc1ccc(Br)cc1/C=N/Nc1ccccn1,14.8%
13,CC(=O)c1ccc(N/N=C2/CCCNC2=O)cc1,11.3%
14,O=C(C1CC1)N1CCCN(C(=O)C2CC2)CC1,16.3%
15,Cc1nc2c(-c3ccccc3)c(C)nn2c(C)c1CCC(=O)N1CCC2(CC1)OCCO2,-40.5%
16,O=S(=O)(Nc1ccncc1)c1cc(Cl)c(Cl)cc1Cl,0.0869%
17,O=C(N/N=C/c1cccc([N+](=O)[O-])c1)C(=O)N1CCCCCC1,-52.5%
18,Cc1cccc(NC(=O)c2cccc(S(=O)(=O)N(C)c3ccccc3)c2)n1,-28.7%
19,Cc1c(C(=O)N2CCC(Cc3ccccc3)CC2)cccc1[N+](=O)[O-],-34.3%
20,O=C(CCc1nc(-c2ccc(Cl)cc2)no1)NCc1ccccc1CN1CCOCC1,-65.5%
21,COc1cccc(CC2(CO)CCN(Cc3cccn3-c3cccnc3)CC2)c1,-47.7%

# Reference: article PMC4336329 (PLoS ONE, 2015)
